The values below come from PubChem BioAssay (NCI).

Some test systems named below: NCI-H226 lung; NCI-H322M lung; HOP-62 NSCLC; NCI-H460 lung; HOP-92 NSCLC; NCI-H522 lung; A549/ATCC NSCLC; 786-0 renal; COLO 205 colon; DU-145 prostate; K-562 leukemia; MALME-3M melanoma; MDA-MB-231 breast; RXF 393 renal; SF-268 CNS; SF-295 CNS; SF-539 CNS; UACC-257 melanoma; M14 melanoma; HCT-15 colon.
What all share (experiment): NCI-60 one-dose screen, 48 h (100 = growth as untreated, 0 = no growth, -100 = all killed)
What all share (conditions): 10 µM unless noted

Compounds without any hit were thinned out: in the full panel of roughly 83,000, 20% have a hit.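 Each cell line was grown in a 96-well plate and treated with one concentration of compound for 48 hours. Values below 10 were considered active.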 A number with no mark means an inactive call. Active and inactive are the calls of the source.

Consider `COc1ccc(/C=C2\SC(=Nc3cc(C)on3)NC2=O)cc1`, for which the growth in the assay with NCI-H226 lung was 102%; in the assay on NCI-H322M lung, 97.7%; in the assay with HOP-62 NSCLC, 96%; in the assay with NCI-H460 lung, 103%; in the assay on HOP-92 NSCLC it was 94.4%; in the assay on NCI-H522 lung, 100%. The growth is 102% in the assay with A549/ATCC NSCLC; 102% with 786-0 renal; 103% with COLO 205 colon; 109% in the assay with DU-145 prostate; 100% in the assay on K-562 leukemia; 95.9% with MALME-3M melanoma. Also, the growth in the assay with MDA-MB-231 breast is 106%; in the assay with RXF 393 renal, 102%; in the assay with SF-268 CNS, 104%; in the assay on SF-295 CNS it was 95.2%; in the assay with SF-539 CNS it was 99.3%; in the assay with UACC-257 melanoma it was 96.7%. In addition, the growth with M14 melanoma is 92.2%; in the assay on HCT-15 colon it was 99.3%.

`O=c1/c(=C\c2ccc(-c3ccccc3)o2)sc2nc(-c3ccccc3)nn12`: the growth is 109% with NCI-H226 lung; 105% in the assay on NCI-H322M lung; 92.8% in the assay with HOP-62 NSCLC; 106% in the assay on NCI-H460 lung; 90% in the assay with HOP-92 NSCLC; 98.3% in the assay on NCI-H522 lung. Moreover, the growth in the assay with A549/ATCC NSCLC is 103%; in the assay with 786-0 renal, 99.2%; in the assay with COLO 205 colon, 117%; with DU-145 prostate, 107%; in the assay on K-562 leukemia, 102%; in the assay on MALME-3M melanoma it was 102%. Further, the growth in the assay on MDA-MB-231 breast is 97.9%; in the assay on RXF 393 renal, 115%; in the assay with SF-268 CNS it was 96.8%; with SF-295 CNS, 105%; in the assay on SF-539 CNS it was 105%; in the assay with UACC-257 melanoma, 106%. Besides, the growth was 100% in the assay on M14 melanoma and 91.8% with HCT-15 colon.

`CCOc1ccc([C@H]2C(C(=O)c3ccc(Cl)cc3)C3(N[C@@H]2c2ccccc2)C(=O)Nc2ccc(Br)cc23)cc1` (stereo not given in full): the growth was 47.3% in the assay with NCI-H226 lung; 45.6% in the assay on NCI-H322M lung; 54.5% in the assay with HOP-62 NSCLC; 2.83% (active) with NCI-H460 lung; 16% in the assay on HOP-92 NSCLC; 51.5% in the assay with NCI-H522 lung. Moreover, the growth with A549/ATCC NSCLC is 26%; with 786-0 renal, 23%; in the assay on COLO 205 colon, 19.3%; in the assay on DU-145 prostate, 47.6%; in the assay on K-562 leukemia, 14.2%; in the assay on MALME-3M melanoma, 64.8%. Besides, the growth in the assay on MDA-MB-231 breast was 11%; in the assay on RXF 393 renal it was 16.6%; in the assay with SF-268 CNS, 28.9%; in the assay with SF-295 CNS, 37.8%; in the assay with SF-539 CNS it was 48.8%; with UACC-257 melanoma it was 68.5%. The figures for the growth with M14 melanoma and in the assay on HCT-15 colon were 37.6% and 33.4%, respectively.

For `O=[N+]([O-])c1ccc(O)c2ncccc12`, the growth with NCI-H226 lung is 48.7%; with NCI-H322M lung, 39.1%; in the assay with HOP-62 NSCLC it was 19.1%; in the assay on NCI-H460 lung, 10.3%; in the assay on HOP-92 NSCLC, 40.1%; in the assay on NCI-H522 lung, 21.2%. In addition, the growth in the assay on A549/ATCC NSCLC was 27%; in the assay on 786-0 renal it was 42.4%; in the assay on COLO 205 colon, 46.5%; with DU-145 prostate, 43.3%; with K-562 leukemia, 12.6%; in the assay on MALME-3M melanoma, 38%. The growth in the assay with MDA-MB-231 breast was 31.9%; in the assay with RXF 393 renal it was 41.6%; with SF-268 CNS, 37.2%; with SF-295 CNS it was 23.1%; with SF-539 CNS it was 23.2%; in the assay on UACC-257 melanoma it was 16.5%. Further, the growth with M14 melanoma is 31.9%; with HCT-15 colon, 21.3%.

For `N#Cc1c(-c2ccc(Cl)cc2)nc(SCc2ccccc2)nc1N1CCNCC1`, the growth in the assay with NCI-H226 lung is 89.4%; in the assay with NCI-H322M lung, 79.6%; with HOP-62 NSCLC, 78.9%; in the assay with NCI-H460 lung, -45.6% (active); in the assay with HOP-92 NSCLC it was 21.8%; in the assay with NCI-H522 lung, 92.4%. The growth with A549/ATCC NSCLC is 66.7%; in the assay with 786-0 renal it was 64.3%; with COLO 205 colon it was -8% (active); with DU-145 prostate, 63.8%; in the assay with K-562 leukemia, 0.363% (active); in the assay on MALME-3M melanoma, 84.4%. Further, the growth in the assay on MDA-MB-231 breast is 44.2%; in the assay with RXF 393 renal it was 74.4%; with SF-268 CNS, 74.2%; in the assay with SF-295 CNS it was 94.3%; with SF-539 CNS it was 75.6%; in the assay with UACC-257 melanoma, 97.3%. The growth in the assay with M14 melanoma was 82.1%; in the assay with HCT-15 colon it was 13.2%.

Regarding `N=C1CC(=O)NN1C(=O)CSc1nc2sc3c(c2c(=O)n1-c1ccc(Cl)cc1)CCCC3`, the growth is 103% in the assay on NCI-H226 lung; 103% in the assay on NCI-H322M lung; 90.3% in the assay with HOP-62 NSCLC; 101% in the assay on NCI-H460 lung; 80.1% with HOP-92 NSCLC; 102% with NCI-H522 lung. For the same molecule, the growth with A549/ATCC NSCLC is 102%; in the assay on 786-0 renal it was 94.2%; in the assay with COLO 205 colon, 123%; with DU-145 prostate, 111%; in the assay with K-562 leukemia, 94.6%; with MALME-3M melanoma it was 90.5%. In addition, the growth in the assay on MDA-MB-231 breast is 87.7%; in the assay on RXF 393 renal, 119%; in the assay on SF-268 CNS it was 99.7%; with SF-295 CNS, 97.6%; in the assay on SF-539 CNS, 97.3%; in the assay with UACC-257 melanoma it was 106%. The growth was 99.3% in the assay on M14 melanoma and 106% in the assay on HCT-15 colon.

Consider `CN(C)c1ccc(/C=c2\sc3nc4ccccc4n3c2=O)cc1`, for which the growth was 105% in the assay on NCI-H226 lung; 90.8% in the assay on NCI-H322M lung; 108% in the assay on HOP-62 NSCLC; 105% in the assay with NCI-H460 lung; 103% in the assay with HOP-92 NSCLC; 102% in the assay with NCI-H522 lung. Besides, the growth with A549/ATCC NSCLC was 117%; in the assay on 786-0 renal it was 98.5%; in the assay with COLO 205 colon it was 111%; in the assay on DU-145 prostate, 110%; in the assay with K-562 leukemia, 96.8%; in the assay on MALME-3M melanoma it was 101%. For the same molecule, the growth in the assay with MDA-MB-231 breast is 91.2%; in the assay with RXF 393 renal, 117%; with SF-268 CNS, 109%; with SF-295 CNS it was 109%; in the assay with SF-539 CNS, 96.5%; in the assay on UACC-257 melanoma it was 117%. In addition, the results for the growth with M14 melanoma and with HCT-15 colon were 102% and 107%, respectively.
